Some test systems named below: DU-145 prostate; K-562 leukemia; MALME-3M melanoma; MDA-MB-231 breast; RXF 393 renal; SF-268 CNS; SF-295 CNS; SF-539 CNS; UACC-257 melanoma; M14 melanoma; HCT-15 colon; HT29 colon; SNB-75 CNS; SNB-19 CNS; PC-3 prostate; SK-MEL-5 melanoma; UACC-62 melanoma; LOX IMVI melanoma; SK-MEL-28 melanoma; U251 CNS.
Common to all, as to assay: NCI-60 one-dose screen, 48 h (100 = growth as untreated, 0 = no growth, -100 = all killed)
Holding throughout (settings): 10 µM unless noted

The structures appear in SMILES notation. About 83,000 compounds went through this panel and 20% of them were active in at least one assay; those are over-represented in the sample as a whole.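 Cells were grown in 96-well plates and exposed to the test compound at a single concentration for 48 hours; results are reported as percent growth, with values below 10 considered active.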 A number with no mark means an inactive call. Active and inactive are the calls of the source.

`ClC1c2ccccc2CCc2ccccc21`: the growth in the test on DU-145 prostate was 120%; in the test with K-562 leukemia, 109%; in the test on MALME-3M melanoma, 90.6%; in the test with MDA-MB-231 breast, 104%; with RXF 393 renal, 111%; in the test on SF-268 CNS, 99.3%. Further, the growth with SF-295 CNS is 106%; with SF-539 CNS, 95%; in the test with UACC-257 melanoma, 88.8%; in the test with M14 melanoma, 99.2%; in the test with HCT-15 colon it was 88.2%; with HT29 colon it was 74.1%. For the same compound, the growth in the test with SNB-75 CNS was 81.6%; with SNB-19 CNS it was 111%; in the test on PC-3 prostate, 83.5%; with SK-MEL-5 melanoma, 96.7%; in the test with UACC-62 melanoma, 98.5%; in the test on LOX IMVI melanoma, 93.6%. The growth in the test with SK-MEL-28 melanoma is 112%.
Take `O=C(Nc1ccc(-n2cc(-c3ccncc3)c(-c3ccc(O)c(Cl)c3)n2)cc1)Nc1cc(C(F)(F)F)cc(C(F)(F)F)c1`: the growth is 80.6% with DU-145 prostate; 57.6% in the test with K-562 leukemia; 92.1% in the test with MALME-3M melanoma; 78.3% in the test on MDA-MB-231 breast; 27% in the test with RXF 393 renal; 70.8% in the test on SF-268 CNS. The growth is 19.6% in the test with SF-295 CNS; 62.4% in the test on SF-539 CNS; 90.3% with UACC-257 melanoma; 55.6% in the test with M14 melanoma; 61.1% in the test on HCT-15 colon; 97.2% in the test with HT29 colon. Moreover, the growth was 72.2% with SNB-75 CNS; 47.6% with SNB-19 CNS; 50.4% in the test on PC-3 prostate; 54% in the test on SK-MEL-5 melanoma; 64.1% with UACC-62 melanoma; 51.4% with LOX IMVI melanoma. Besides, the growth with SK-MEL-28 melanoma was 76.8%.
On to `CC(CCC(=O)O)[C@H]1CCC2C3C(=O)C[C@@H]4CC(=O)CC[C@]4(C)C3CC(=O)[C@@]21C` (stereo partly drawn), for which the growth with DU-145 prostate is 114%; with K-562 leukemia it was 94.2%; in the test with MALME-3M melanoma, 97.5%; in the test on MDA-MB-231 breast, 90.7%; in the test with RXF 393 renal it was 110%; in the test on SF-268 CNS it was 110%. Further, the growth in the test with SF-295 CNS was 92.9%; in the test on SF-539 CNS it was 111%; with UACC-257 melanoma it was 112%; in the test on M14 melanoma it was 110%; in the test on HCT-15 colon, 105%; in the test on HT29 colon, 117%. Also, the growth with SNB-75 CNS was 110%; in the test with SNB-19 CNS, 101%; in the test on PC-3 prostate it was 92.8%; in the test with SK-MEL-5 melanoma, 105%; in the test on UACC-62 melanoma, 93.2%; in the test with LOX IMVI melanoma it was 92.5%. Besides, the growth with SK-MEL-28 melanoma was 119%.
Consider `CCOC(=O)c1noc2c1CCc1cn(Cc3cc(OC)cc(OC)c3)cc1-2`, for which the growth in the test with DU-145 prostate is 104%; in the test with K-562 leukemia, 102%; with MALME-3M melanoma, 107%; in the test with MDA-MB-231 breast, 117%; in the test on RXF 393 renal, 113%; with SF-268 CNS, 96.8%. Besides, the growth in the test with SF-295 CNS was 95.3%; in the test with SF-539 CNS, 98.8%; with UACC-257 melanoma it was 101%; in the test with M14 melanoma, 101%; in the test on HCT-15 colon, 96.4%; with HT29 colon, 75.4%. For the same compound, the growth in the test with SNB-75 CNS is 95.8%; in the test with SNB-19 CNS, 113%; in the test with U251 CNS, 110%; in the test on SK-MEL-5 melanoma, 101%; in the test with UACC-62 melanoma it was 103%; with LOX IMVI melanoma, 95.5%. Further, in the test on SK-MEL-28 melanoma, the growth is 105%.
Consider `Nn1c(SCC(=O)Nc2cc(Cl)c(Cl)cc2Cl)nnc1-c1cc(F)c(Cl)cc1Cl`, for which the growth with DU-145 prostate is 113%; in the test with K-562 leukemia, 90.2%; in the test on MALME-3M melanoma, 121%; in the test with MDA-MB-231 breast, 127%; in the test on RXF 393 renal it was 151%; in the test on SF-268 CNS, 110%. The growth is 109% in the test with SF-295 CNS; 108% in the test with SF-539 CNS; 108% in the test on UACC-257 melanoma; 96.7% in the test on M14 melanoma; 150% in the test with HCT-15 colon; 110% with HT29 colon. For the same compound, the growth was 106% in the test on SNB-75 CNS; 102% in the test on SNB-19 CNS; 114% in the test with U251 CNS; 78.4% with SK-MEL-5 melanoma; 146% in the test on UACC-62 melanoma; 129% in the test with LOX IMVI melanoma. The growth in the test with SK-MEL-28 melanoma is 135%.
Regarding `O=[N+]([O-])c1ccccc1NC1c2ccccc2Oc2ccccc21`, the growth in the test on DU-145 prostate was 58.3%; in the test on K-562 leukemia, 11.2%; in the test on MALME-3M melanoma, 48.4%; with MDA-MB-231 breast, 71.7%; in the test on RXF 393 renal, 81.1%; with SF-268 CNS, 41.2%. Also, the growth in the test with SF-295 CNS was 23.6%; in the test with SF-539 CNS, 58.2%; in the test on UACC-257 melanoma, 74.2%; in the test with M14 melanoma, 36.6%; with HCT-15 colon, 37%; with HT29 colon, 11%. Besides, the growth is 69.5% with SNB-75 CNS; 68.7% in the test on SNB-19 CNS; 40.9% with U251 CNS; 46% in the test on SK-MEL-5 melanoma; 48.7% with UACC-62 melanoma; 65.1% with LOX IMVI melanoma. Besides, in the test on SK-MEL-28 melanoma, the growth was 69.3%.
Regarding `Cc1ccc2[nH]c3nc4cccnc4c(C)c3c2c1`, the growth is 102% with DU-145 prostate; 89.1% in the test with K-562 leukemia; 127% with MALME-3M melanoma; 37.1% with MDA-MB-231 breast; 84.7% in the test with RXF 393 renal; 92.3% in the test on SF-268 CNS. For the same compound, the growth was 99.9% in the test with SF-295 CNS; 76.2% in the test on SF-539 CNS; 112% in the test with UACC-257 melanoma; 103% in the test with M14 melanoma; 88.1% in the test on HCT-15 colon; 92.6% in the test on HT29 colon. Besides, the growth in the test on SNB-75 CNS was 77.6%; with SNB-19 CNS, 79%; in the test with PC-3 prostate, 92.7%; with SK-MEL-5 melanoma, 95.2%; with UACC-62 melanoma it was 100%; in the test with LOX IMVI melanoma it was 89.7%. Besides, in the test on SK-MEL-28 melanoma, the growth is 119%.
As for `Cc1cc(O[C@@H]2O[C@@H](C)[C@H](O)[C@@H](O)[C@H]2O)c2c3c(c(O[C@@H]4O[C@@H](C)[C@H](O)[C@@H](O)[C@H]4O)cc2c1)C(=O)c1c(O)cccc1C3=O`, the growth in the test with DU-145 prostate was 98%; in the test with K-562 leukemia, 79.6%; in the test with MALME-3M melanoma it was 107%; with MDA-MB-231 breast, 86.3%; in the test with RXF 393 renal, 29.6%; in the test on SF-268 CNS, 56.3%. Moreover, the growth is 79% with SF-295 CNS; 92.5% in the test with SF-539 CNS; 87.2% with UACC-257 melanoma; 82.6% with M14 melanoma; 87.9% in the test on HCT-15 colon; 72.4% in the test on HT29 colon. The growth in the test with SNB-75 CNS is 52.2%; with SNB-19 CNS, 94.3%; in the test on U251 CNS, 82%; with SK-MEL-5 melanoma, 67.8%; with UACC-62 melanoma it was 65.6%; in the test on LOX IMVI melanoma, 74%. Moreover, the growth in the test with SK-MEL-28 melanoma was 90.8%.
In the case of `S=c1ssnc1-c1ccccn1`, the growth with DU-145 prostate is 41.6%; in the test on K-562 leukemia it was -35.5% (active); in the test on MALME-3M melanoma, 52%; in the test on MDA-MB-231 breast, 44.3%; in the test with RXF 393 renal, -0.23% (active); with SF-268 CNS, 24.9%. Moreover, the growth in the test with SF-295 CNS is 40.4%; with SF-539 CNS it was 14.5%; with UACC-257 melanoma, 93.3%; in the test with M14 melanoma, 24.5%; in the test on HCT-15 colon, 14.1%; with HT29 colon, 33.6%. Moreover, the growth in the test with SNB-75 CNS was 36.6%; in the test on SNB-19 CNS it was 47.8%; in the test on PC-3 prostate, 32.9%; in the test with SK-MEL-5 melanoma it was 16.7%; in the test with UACC-62 melanoma, 34.5%; with LOX IMVI melanoma it was 6.73% (active). Also, in the test with SK-MEL-28 melanoma, the growth was 52.2%.
Regarding `CCn1cc(C(=O)O)c(=O)c2cc(F)c(N3CCN(CC(=O)Nc4ccc(C(C)=O)cc4)CC3)cc21`, the growth with DU-145 prostate was 111%; in the test on K-562 leukemia it was 94.6%; in the test with MALME-3M melanoma, 105%; in the test with MDA-MB-231 breast it was 100%; in the test with RXF 393 renal, 102%; with SF-268 CNS, 102%. Moreover, the growth with SF-295 CNS was 103%; with SF-539 CNS it was 98%; with UACC-257 melanoma it was 93.1%; in the test on M14 melanoma, 102%; with HCT-15 colon it was 104%; with HT29 colon it was 100%. Moreover, the growth is 87.3% with SNB-75 CNS; 99% in the test with SNB-19 CNS; 96.4% in the test on PC-3 prostate; 100% in the test on SK-MEL-5 melanoma; 95.9% in the test on UACC-62 melanoma; 96.1% in the test on LOX IMVI melanoma. In the test on SK-MEL-28 melanoma, the growth is 105%.
Regarding `CCc1c(C)c2cc3c(c(C)c2oc1=O)OCC(=O)N3`, the growth with DU-145 prostate is 72.5%; in the test with K-562 leukemia it was 82.5%; with MALME-3M melanoma it was 79%; in the test on MDA-MB-231 breast, 65.6%; with RXF 393 renal it was 68%; in the test on SF-268 CNS, 68.3%. Further, the growth in the test on SF-295 CNS was 71.7%; in the test with SF-539 CNS, 67.8%; with UACC-257 melanoma, 84.3%; in the test on M14 melanoma, 88.8%; in the test with HCT-15 colon, 67.2%; in the test with HT29 colon, 64.1%. Further, the growth was 14.3% in the test on SNB-75 CNS; 64.3% with SNB-19 CNS; 80.4% in the test with PC-3 prostate; 81.1% in the test on SK-MEL-5 melanoma; 69.6% in the test on UACC-62 melanoma; 65.3% in the test on LOX IMVI melanoma. For the same compound, in the test with SK-MEL-28 melanoma, the growth was 92.7%.
For the compound `COc1cc(NC(C)CCCN2C(=O)c3ccccc3C2=O)c2nc(C)ccc2c1OC` (stereo not drawn), the growth in the test on DU-145 prostate was 103%; in the test with K-562 leukemia, 66.5%; in the test with MALME-3M melanoma it was 104%; in the test with MDA-MB-231 breast it was 78.3%; in the test with RXF 393 renal, 96.4%; with SF-268 CNS it was 104%. Besides, the growth in the test on SF-295 CNS was 93.5%; in the test with SF-539 CNS, 99.4%; in the test with UACC-257 melanoma, 102%; in the test with M14 melanoma, 99.9%; in the test on HCT-15 colon, 89.8%; in the test with HT29 colon, 98.4%. Besides, the growth was 82.6% in the test on SNB-75 CNS; 99.7% in the test with SNB-19 CNS; 81.1% in the test on PC-3 prostate; 88.5% in the test on SK-MEL-5 melanoma; 74.9% in the test with UACC-62 melanoma; 85.7% in the test with LOX IMVI melanoma. Further, the growth in the test on SK-MEL-28 melanoma was 97.4%.

For the origin of these results see PubChem BioAssay (NCI).
